Results taken from PubChem BioAssay (NCI).
The panel holds about 79,000 compounds, 15% with a hit somewhere; the sample as a whole holds those more often. Unmarked numbers belong to inactive results. Activity calls are given as the source filed them. Cut-off read from the data, not from the text of the source: active = growth inhibition above about 70%; inactive = the rest.

How the values were obtained:
[1] = NCI Yeast Anticancer Drug Screen. Data for the rad50 strain (AID 155);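 note: 0% = growth of vehicle-only cultures of the same strain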; details: S. cerevisiae rad50 strain growth inhibition, hits give high values
Summary of the method: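 A DNA repair-deficient yeast mutant serves as the test organism; compound-induced growth inhibition is calculated against vehicle-treated cells.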

[2] = NCI Yeast Anticancer Drug Screen. Data for the mec2-1 strain (AID 157); details: S. cerevisiae mec2-1 strain, hits give high values
Summary of the method: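 Cells of the genetically defined mec2-1 yeast strain are incubated with test compound. Inhibition of growth is calculated against vehicle-treated controls.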

[3] = NCI Yeast Anticancer Drug Screen. Data for the sgs1 mgt1 strain (AID 161);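 note: 0% = growth of cultures given vehicle only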; details: S. cerevisiae sgs1 mgt1 strain, hits give high values
Summary of the method: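 Test agents were incubated with a DNA-repair-mutant yeast strain. Growth was then read and compared against vehicle-treated controls.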

[4] = NCI Yeast Anticancer Drug Screen. Data for the cln2 rad14 strain (AID 165);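 note: 0% = growth equal to vehicle treated cultures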; details: S. cerevisiae cln2 rad14 strain, hits give high values
Summary of the method: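 The screen exposed genetically defined yeast (cln2 rad14) to test compounds and scored growth inhibition relative to vehicle-treated controls.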

[5] = NCI Yeast Anticancer Drug Screen. Data for the bub3 strain (AID 167); details: S. cerevisiae bub3 mutant strain, hits give high values
Summary of the method: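 Inhibition values come from growth of compound-treated mutant yeast normalised to vehicle-treated controls.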

[6] = NCI Yeast Anticancer Drug Screen. Data for the mlh1 rad18 strain (AID 175); details: S. cerevisiae mlh1 rad18 strain growth inhibition, hits give high values
Summary of the method: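 Compound-treated yeast growth, normalised to vehicle controls. Strain bears defined DNA repair mutations.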

[7] = at 5.0 µM (retest, dose inferred, filed as 0.5)
[8] = at 50.0 µM (retest, dose inferred, filed as 5.0)

SMILES | growth inhibition [1, 7] [%] | growth inhibition [1, 8] | growth inhibition ([1]; at 50.0 µM) | growth inhibition [2, 7] [%] | growth inhibition [2, 8] | growth inhibition ([2]; at 50.0 µM) | growth inhibition [3, 7] [%] | growth inhibition [3, 8] | growth inhibition ([3]; at 50.0 µM) | growth inhibition [4, 7] [%] | growth inhibition [4, 8] | growth inhibition ([4]; at 50.0 µM) | growth inhibition [5, 7] [%] | growth inhibition [5, 8] | growth inhibition ([5]; at 50.0 µM) | growth inhibition [6, 7] [%] | growth inhibition [6, 8] | growth inhibition ([6]; at 50.0 µM)
O=C1CCCC/C1=C\c1ccc(Cl)c(Cl)c1 | 12 | 99% (active) | 98.7% (active) | 6 | 100% (active) | 98.6% (active) | 47 | 100% (active) | 99% (active) | 5 | 99% (active) | 95.9% (active) | 9 | 99% (active) | 98.2% (active) | 18 | 99% (active) | 99.2% (active)
O=S(=O)(/C=C/c1cccnc1)/C=C/c1cccnc1 | 0 | 2% | -14.1% | 0 | -3% | -1.65% | 1 | 6% | 5.3% | 3 | 10% | 82.8% (active) | -2 | 3% | 20.8% | -4 | -1% | 1.25%
O=C1C=CC(=O)c2nc3c(nc21)[nH]c1ccccc13 | -9 | 91% (active) | 95.7% (active) | -12 | 94% (active) | 95.4% (active) | -23 | 95% (active) | 94.7% (active) | -20 | 94% (active) | 93.5% (active) | -41 | 93% (active) | 91.4% (active) | -44 | 92% (active) | 95.5% (active)
NNc1ccccc1[N+](=O)[O-] | 8 | 80% (active) | 89% (active) | 8 | 84% (active) | 89.2% (active) | -2 | 62% | 84.6% (active) | 24 | 82% (active) | 77.2% (active) | 6 | 98% (active) | 88.5% (active) | -11 | 96% (active) | 83.3% (active)
O=NN(CCCl)C(=O)Nc1cc(=O)[nH]c(SCc2ccccc2)n1 | -23 | 52% | 8.95% | 3 | 10% | -3.6% | -10 | 33% | 4.7% | 14 | 12% | 45.5% | 5 | 30% | 16.9% | -11 | 70% (active) | 66.5%
O=C(Nc1ccccc1)ON=C1CCCCC1 | 3 | 75% (active) | 80% (active) | -31 | 36% | 63.6% | 3 | 68% | 94.2% (active) | 6 | 27% | 61.8% | 50 | 44% | 77.2% (active) | 5 | 62% | 89.6% (active)
CC12CCC(=O)C=C1CCC1C2C(O)CC2(C)C(c3csc(N)n3)CCC12 (stereo not given) | 58 | 98% (active) | 98.8% (active) | 17 | 98% (active) | 96.8% (active) | 49 | 97% (active) | 98% (active) | 23 | 90% (active) | 94.5% (active) | 27 | 97% (active) | 96.8% (active) | 38 | 96% (active) | 96% (active)
NCCOB(c1ccccc1)c1ccccc1 | 12 | 99% (active) | 53.1% | 0 | 99% (active) | 54.2% | 3 | 99% (active) | 50.5% | 8 | 99% (active) | 99% (active) | 1 | 99% (active) | 99.3% (active) | 5 | 99% (active) | 51.3%
NNC(=S)N/N=C(/C(=O)Nc1ccc(Cl)c(Cl)c1)C(C1OC(=O)c2ccccc21)[N+](=O)[O-] (stereo not given) | 27 | 44% | 26.6% | 20 | 39% | 4.45% | 9 | 59% | 34.4% | 31 | 48% | 23.4% | 28 | 62% | 32.5% | 20 | 44% | 29.8%
COC(=O)/N=C/CCC(O)NC(=O)OC (stereo not given) | 1 | 1% | 40.3% | -20 | 2% | 1.85% | 2 | -2% | -3.15% | -1 | 3% | 46.5% | -2 | -3% | -18.8% | -9 | 4% | 11.7%
